According to the supplement of paper PMC10849652:
About 8,800 targets were measured; listed, in parts, are those with a hit and a random draw of the rest. About 0.5% of all pairs of compound and target were hits.

Tests used:
Assay in all cases: log2 fold change, soluble protein after heating vs DMSO (PISA); higher = thermal stabilisation; K562 lysate, 10 uM; active = over 0.2 and 3.5 SD of the protein, either way, in both replicates (recomputed)
lapatinib = compound: CS(=O)(=O)CCNCc1ccc(-c2ccc3ncnc(Nc4ccc(OCc5cccc(F)c5)c(Cl)c4)c3c2)o1 [lapatinib]
Outline: (§1)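 Thermal stability, expressed as log-two fold change relative to solvent controls, is given from duplicates. Crude K562 extract in PBS pH 7.4 with 1 mM MgCl2, at 1 mg/mL protein, was treated with 10 μM compound for 30 min and heated in aliquots for 3 min across 48°C-58°C. After pooling, adjustment to 0.5% NP-40 at 4°C and centrifugation at 21,000xg for 90 min, supernatant protein was measured by TMTpro 16plex LC-MS/MS with channel sums equalised.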

pictilisib = compound: CS(=O)(=O)N1CCN(Cc2cc3nc(-c4cccc5[nH]ncc45)nc(N4CCOCC4)c3s2)CC1 [pictilisib]
Outline: as §1

crizotinib = compound: C[C@@H](Oc1cc(-c2cnn(C3CCNCC3)c2)cnc1N)c1c(Cl)ccc(F)c1Cl [crizotinib]
Outline: as §1

[1] = compound: C[C@H](C1=CC=C(C=C1)C(=O)NC2=C3C=CNC3=NC=C2)N
Outline: as §1

duvelisib = compound: C[C@H](Nc1ncnc2nc[nH]c12)c1cc2cccc(Cl)c2c(=O)n1-c1ccccc1 [duvelisib]
Outline: as §1

gandotinib = compound: Cc1cc(Nc2cc(CN3CCOCC3)c3nc(C)c(Cc4ccc(Cl)cc4F)n3n2)n[nH]1 [gandotinib]
Outline: as §1

tozasertib = compound: Cc1cc(Nc2cc(N3CCN(C)CC3)nc(Sc3ccc(NC(=O)C4CC4)cc3)n2)n[nH]1 [tozasertib]
Outline: as §1

doramapimod = compound: Cc1ccc(-n2nc(C(C)(C)C)cc2NC(=O)Nc2ccc(OCCN3CCOCC3)c3ccccc23)cc1 [doramapimod]
Outline: as §1

bafetinib = compound: Cc1ccc(NC(=O)c2ccc(CN3CC[C@H](N(C)C)C3)c(C(F)(F)F)c2)cc1Nc1nccc(-c2cncnc2)n1 [bafetinib]
Outline: as §1

[2] = compound: Cc1cccc(CC(=O)N2CCc3c2ccc(-c2cn(C)c4ncnc(N)c24)c3F)n1
Outline: as §1

nilotinib = compound: Cc1cn(-c2cc(NC(=O)c3ccc(C)c(Nc4nccc(-c5cccnc5)n4)c3)cc(C(F)(F)F)c2)cn1 [nilotinib]
Outline: as §1

[3] = compound: Cc1nc(Nc2n[nH]c3c2CN(C(=O)N[C@H](CN(C)C)c2ccccc2)C3(C)C)c2sccc2n1
Outline: as §1

dasatinib = compound: Cc1nc(Nc2ncc(C(=O)Nc3c(C)cccc3Cl)s2)cc(N2CCN(CCO)CC2)n1 [dasatinib]
Outline: as §1

[4] = compound: Cc1ncc(-c2ccnc(Nc3ccc(S(C)(=O)=O)cc3)n2)n1C(C)C
Outline: as §1

[5] = compound: Cn1cc(-c2ccc3c(c2)CCN3C(=O)Cc2cccc(C(F)(F)F)c2)c2c(N)ncnc21
Outline: as §1

quisinostat = compound: Cn1cc(CNCC2CCN(c3ncc(C(=O)NO)cn3)CC2)c2ccccc21 [quisinostat]
Outline: as §1

tipifarnib = compound: Cn1cncc1[C@@](N)(c1ccc(Cl)cc1)c1ccc2c(c1)c(-c1cccc(Cl)c1)cc(=O)n2C [tipifarnib]
Outline: as §1

[6] = compound: NC(=O)Nc1cc(-c2cccc(F)c2)sc1C(=O)N[C@H]1CCCNC1
Outline: as §1

[7] = compound: NC(=O)c1cnc(N[C@@H]2CCCC[C@@H]2N)nc1Nc1cccc(-n2nccn2)c1
Outline: as §1

[8] = compound: NC1(c2ccc(-c3nc4ccn5c(=O)[nH]nc5c4cc3-c3ccccc3)cc2)CCC1
Outline: as §1

Measured: log2 fold change

SND1 (UniProt Q7KZF4)
Chain of UniProt Q7KZF4 (Q7KZF4 whole entry, looked up): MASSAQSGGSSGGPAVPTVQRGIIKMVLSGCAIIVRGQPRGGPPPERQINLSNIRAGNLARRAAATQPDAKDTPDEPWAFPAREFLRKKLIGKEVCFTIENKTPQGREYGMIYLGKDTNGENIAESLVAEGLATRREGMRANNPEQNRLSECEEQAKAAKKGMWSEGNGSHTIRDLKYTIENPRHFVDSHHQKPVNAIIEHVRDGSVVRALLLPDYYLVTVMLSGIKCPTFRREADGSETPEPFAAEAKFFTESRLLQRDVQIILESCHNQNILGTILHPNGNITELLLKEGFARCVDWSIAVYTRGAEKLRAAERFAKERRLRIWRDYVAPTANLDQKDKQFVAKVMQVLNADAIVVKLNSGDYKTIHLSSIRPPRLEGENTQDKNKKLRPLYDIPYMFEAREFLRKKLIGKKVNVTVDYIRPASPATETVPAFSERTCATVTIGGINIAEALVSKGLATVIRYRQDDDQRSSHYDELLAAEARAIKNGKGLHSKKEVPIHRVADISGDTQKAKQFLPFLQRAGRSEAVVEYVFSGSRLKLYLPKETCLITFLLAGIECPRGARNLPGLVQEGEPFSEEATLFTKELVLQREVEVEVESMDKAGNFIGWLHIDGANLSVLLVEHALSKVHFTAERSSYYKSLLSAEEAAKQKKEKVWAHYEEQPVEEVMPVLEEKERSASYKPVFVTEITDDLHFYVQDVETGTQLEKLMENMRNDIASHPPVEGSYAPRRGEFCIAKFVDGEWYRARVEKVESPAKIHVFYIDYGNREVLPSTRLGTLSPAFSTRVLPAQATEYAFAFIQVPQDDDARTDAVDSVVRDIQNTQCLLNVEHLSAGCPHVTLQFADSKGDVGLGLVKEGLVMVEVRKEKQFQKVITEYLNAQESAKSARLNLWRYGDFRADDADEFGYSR
inactive: lapatinib -0.008 | pictilisib -0.012 | crizotinib -0.034 | [1] 0.077 | duvelisib 0.008 | gandotinib -0.108 | tozasertib 0 | doramapimod 0.034 | bafetinib -0.028 | [2] -0.009 | nilotinib -0.008 | [3] -0.011 | dasatinib -0.028 | [4] -0.024 | [5] 0.038 | quisinostat -0.033 | tipifarnib -0.003 | [6] 0.05 | [7] -0.007 | [8] -0.017

SRPK1 (UniProt Q96SB4)
Chain of UniProt Q96SB4 (Q96SB4 whole entry, looked up): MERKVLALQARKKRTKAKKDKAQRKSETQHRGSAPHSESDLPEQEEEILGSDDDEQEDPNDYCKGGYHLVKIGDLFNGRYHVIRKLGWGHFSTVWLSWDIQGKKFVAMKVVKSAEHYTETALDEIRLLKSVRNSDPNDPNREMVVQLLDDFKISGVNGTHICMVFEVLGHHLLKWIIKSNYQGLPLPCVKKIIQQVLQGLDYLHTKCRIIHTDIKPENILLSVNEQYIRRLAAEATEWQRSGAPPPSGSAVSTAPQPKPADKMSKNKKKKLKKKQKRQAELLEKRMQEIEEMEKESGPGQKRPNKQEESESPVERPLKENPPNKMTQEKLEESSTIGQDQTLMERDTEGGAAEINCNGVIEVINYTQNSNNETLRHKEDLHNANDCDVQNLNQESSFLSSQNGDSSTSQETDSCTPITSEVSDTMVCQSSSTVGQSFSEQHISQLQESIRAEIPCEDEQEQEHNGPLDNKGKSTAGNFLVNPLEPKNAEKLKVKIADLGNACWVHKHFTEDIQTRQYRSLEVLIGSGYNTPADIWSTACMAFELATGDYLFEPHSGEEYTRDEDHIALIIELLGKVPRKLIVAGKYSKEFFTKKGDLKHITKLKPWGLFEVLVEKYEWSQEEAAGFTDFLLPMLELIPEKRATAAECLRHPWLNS
active: [6] 0.283
inactive: lapatinib -0.006 | pictilisib 0.008 | crizotinib -0.089 | [1] 0.1 | duvelisib 0.025 | gandotinib 0.17 | tozasertib -0.016 | doramapimod 0.233 | bafetinib -0.028 | [2] -0.054 | nilotinib -0.002 | [3] 0.069 | dasatinib -0.01 | [4] -0.03 | [5] 0.017 | quisinostat -0.108 | tipifarnib -0.03 | [7] -0.021 | [8] -0.069

SHC1 isoform 6 (UniProt P29353)
Chain of UniProt P29353 (P29353 whole entry, looked up): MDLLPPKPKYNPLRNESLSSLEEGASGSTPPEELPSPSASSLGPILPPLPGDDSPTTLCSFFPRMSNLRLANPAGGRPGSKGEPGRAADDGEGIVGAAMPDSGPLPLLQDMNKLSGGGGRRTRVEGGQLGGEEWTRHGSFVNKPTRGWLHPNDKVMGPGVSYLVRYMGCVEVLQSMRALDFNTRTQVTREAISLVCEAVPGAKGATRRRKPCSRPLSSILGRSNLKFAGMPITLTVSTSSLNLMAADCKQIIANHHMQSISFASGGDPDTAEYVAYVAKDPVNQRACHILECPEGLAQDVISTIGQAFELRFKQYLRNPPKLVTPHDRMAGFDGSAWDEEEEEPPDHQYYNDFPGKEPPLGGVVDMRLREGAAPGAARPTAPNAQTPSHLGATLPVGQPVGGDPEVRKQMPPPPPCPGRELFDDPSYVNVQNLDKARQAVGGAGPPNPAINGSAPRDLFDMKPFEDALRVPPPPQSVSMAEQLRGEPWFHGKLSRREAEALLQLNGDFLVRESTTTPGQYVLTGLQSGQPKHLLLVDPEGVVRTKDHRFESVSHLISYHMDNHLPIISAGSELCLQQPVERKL
inactive: lapatinib 0.019 | pictilisib -0.057 | crizotinib 0.001 | duvelisib 0.005 | gandotinib -0.106 | tozasertib 0.005 | doramapimod 0.065 | bafetinib -0.034 | [2] -0.175 | nilotinib 0.034 | [3] 0.011 | dasatinib 0.046 | [4] -0.02 | [5] -0.005 | quisinostat 0.022 | tipifarnib 0.006 | [6] -0.036 | [7] -0.029 | [8] -0.001
active: [1] 0.577

SORBS3 (UniProt O60504)
inactive: lapatinib 0.072 | pictilisib 0.007 | crizotinib -0.002 | [1] 0.006 | duvelisib -0.127 | gandotinib 0.024 | tozasertib -0.012 | doramapimod -0.019 | bafetinib -0.032 | [2] 0.025 | dasatinib 0.005 | [5] -0.019 | quisinostat -0.088 | [6] 0.022 | [7] 0.036 | [8] -0.019

SSBP3 (UniProt Q9BWW4)
Chain of UniProt Q9BWW4 (Q9BWW4 whole entry, looked up): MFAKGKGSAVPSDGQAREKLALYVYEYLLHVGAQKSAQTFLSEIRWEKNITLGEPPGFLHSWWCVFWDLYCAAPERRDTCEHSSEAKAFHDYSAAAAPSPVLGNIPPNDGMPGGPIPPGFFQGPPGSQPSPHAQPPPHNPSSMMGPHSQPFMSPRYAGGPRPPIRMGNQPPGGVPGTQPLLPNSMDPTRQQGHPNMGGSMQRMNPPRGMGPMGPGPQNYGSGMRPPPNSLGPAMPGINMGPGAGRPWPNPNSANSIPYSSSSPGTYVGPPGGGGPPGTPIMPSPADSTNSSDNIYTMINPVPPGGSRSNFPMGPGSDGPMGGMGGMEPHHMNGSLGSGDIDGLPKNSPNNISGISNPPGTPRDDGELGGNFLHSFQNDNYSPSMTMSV
inactive: lapatinib 0.039 | pictilisib -0.158 | crizotinib 0.018 | [1] -0.014 | duvelisib 0.019 | gandotinib -0.019 | tozasertib -0.041 | doramapimod 0.014 | bafetinib -0.06 | [2] 0.029 | nilotinib -0.005 | [3] 0.061 | dasatinib -0.015 | [4] 0.014 | [5] 0.016 | quisinostat 0.018 | tipifarnib 0.028 | [6] -0.035 | [7] -0.029 | [8] -0.097

STMN3 (UniProt Q9NZ72)
Chain of UniProt Q9NZ72 (Q9NZ72 whole entry, looked up): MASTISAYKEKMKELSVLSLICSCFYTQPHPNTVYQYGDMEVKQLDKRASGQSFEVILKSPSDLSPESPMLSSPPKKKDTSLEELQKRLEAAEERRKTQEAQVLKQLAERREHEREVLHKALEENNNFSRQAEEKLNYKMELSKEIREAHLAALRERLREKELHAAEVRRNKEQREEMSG
inactive: lapatinib -0.017 | pictilisib -0.08 | crizotinib 0.009 | duvelisib -0.023 | tozasertib -0.023 | doramapimod -0.003 | bafetinib 0.041 | nilotinib -0.068 | [3] 0.218 | dasatinib 0.035 | [4] -0.041 | [5] -0.032 | quisinostat 0.006 | tipifarnib 0.176 | [6] -0.022 | [7] -0.006 | [8] 0.052

STK3 isoform 2 (UniProt Q13188)
Chain of UniProt Q13188 (Q13188 whole entry, looked up): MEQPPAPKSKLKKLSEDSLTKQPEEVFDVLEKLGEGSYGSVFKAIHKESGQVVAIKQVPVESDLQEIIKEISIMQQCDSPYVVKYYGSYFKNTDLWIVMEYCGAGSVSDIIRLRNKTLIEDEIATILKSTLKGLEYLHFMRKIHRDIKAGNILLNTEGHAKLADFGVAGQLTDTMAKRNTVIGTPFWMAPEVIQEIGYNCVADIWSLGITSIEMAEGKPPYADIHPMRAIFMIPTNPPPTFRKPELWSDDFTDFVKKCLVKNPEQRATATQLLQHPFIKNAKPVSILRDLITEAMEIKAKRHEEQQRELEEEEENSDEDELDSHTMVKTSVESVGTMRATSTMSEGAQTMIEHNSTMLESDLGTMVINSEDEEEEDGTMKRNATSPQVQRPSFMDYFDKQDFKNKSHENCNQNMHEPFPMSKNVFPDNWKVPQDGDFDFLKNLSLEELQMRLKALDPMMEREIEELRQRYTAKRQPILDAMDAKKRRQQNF
inactive: lapatinib -0.045 | pictilisib 0.02 | crizotinib 0.299 | [1] -0.029 | duvelisib -0.058 | tozasertib 0.224 | doramapimod -0.035 | bafetinib 0.001 | [2] 0.122 | nilotinib 0.015 | [3] 0.274 | dasatinib 0.132 | [4] 0.179 | [5] 0.276 | quisinostat -0.077 | tipifarnib -0.014 | [7] 0.108 | [8] -0.01
active: gandotinib 0.468

SRGN (UniProt P10124)
Chain of UniProt P10124 (P10124 whole entry, looked up): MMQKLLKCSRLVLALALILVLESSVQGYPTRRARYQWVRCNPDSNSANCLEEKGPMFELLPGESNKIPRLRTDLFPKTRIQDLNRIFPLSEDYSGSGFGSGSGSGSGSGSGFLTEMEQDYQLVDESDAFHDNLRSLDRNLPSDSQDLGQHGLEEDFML
inactive: lapatinib 0.016 | pictilisib -0.181 | crizotinib -0.054 | [1] -0.046 | duvelisib 0.019 | gandotinib -0.097 | tozasertib 0.008 | doramapimod -0.071 | bafetinib -0.17 | [2] 0.192 | dasatinib 0.003 | [5] -0.062 | quisinostat -0.026 | [6] 0 | [7] 0 | [8] -0.086

SPA17 (UniProt Q15506)
Chain of UniProt Q15506 (Q15506 whole entry, looked up): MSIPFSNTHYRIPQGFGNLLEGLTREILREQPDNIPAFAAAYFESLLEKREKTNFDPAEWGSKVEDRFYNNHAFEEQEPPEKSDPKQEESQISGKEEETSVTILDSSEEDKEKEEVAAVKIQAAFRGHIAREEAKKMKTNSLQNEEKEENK
active: [1] -0.498
inactive: lapatinib 0.058 | pictilisib -0.012 | crizotinib 0.019 | duvelisib 0.009 | gandotinib 0.303 | tozasertib -0.022 | doramapimod 0.054 | bafetinib -0.076 | [2] 0.25 | dasatinib -0.065 | [5] -0.041 | quisinostat 0.003 | [6] -0.015 | [7] 0.042

SLC25A38 (UniProt Q96DW6)
Chain of UniProt Q96DW6 (Q96DW6 whole entry, looked up): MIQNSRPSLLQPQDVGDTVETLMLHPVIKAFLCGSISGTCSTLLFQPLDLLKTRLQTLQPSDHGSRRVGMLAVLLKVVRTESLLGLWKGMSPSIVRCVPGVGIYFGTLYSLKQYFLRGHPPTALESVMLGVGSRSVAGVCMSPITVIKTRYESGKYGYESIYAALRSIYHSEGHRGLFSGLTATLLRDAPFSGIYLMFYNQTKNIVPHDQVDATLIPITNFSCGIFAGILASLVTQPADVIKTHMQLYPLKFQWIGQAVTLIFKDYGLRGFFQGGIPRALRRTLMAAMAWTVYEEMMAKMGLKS
inactive: lapatinib -0.093 | pictilisib -0.026 | crizotinib -0.044 | [1] -0.072 | duvelisib 0.173 | gandotinib -0.055 | doramapimod -0.024 | bafetinib -0.025 | [2] 0.112 | nilotinib -0.097 | [3] -0.142 | dasatinib 0.015 | [4] -0.171 | [5] 0.15 | quisinostat -0.068 | tipifarnib -0.061 | [6] -0.019 | [7] -0.138 | [8] 0.06
active: tozasertib 0.391

SOX5 (UniProt P35711)
Chain of UniProt P35711 (P35711 whole entry, looked up): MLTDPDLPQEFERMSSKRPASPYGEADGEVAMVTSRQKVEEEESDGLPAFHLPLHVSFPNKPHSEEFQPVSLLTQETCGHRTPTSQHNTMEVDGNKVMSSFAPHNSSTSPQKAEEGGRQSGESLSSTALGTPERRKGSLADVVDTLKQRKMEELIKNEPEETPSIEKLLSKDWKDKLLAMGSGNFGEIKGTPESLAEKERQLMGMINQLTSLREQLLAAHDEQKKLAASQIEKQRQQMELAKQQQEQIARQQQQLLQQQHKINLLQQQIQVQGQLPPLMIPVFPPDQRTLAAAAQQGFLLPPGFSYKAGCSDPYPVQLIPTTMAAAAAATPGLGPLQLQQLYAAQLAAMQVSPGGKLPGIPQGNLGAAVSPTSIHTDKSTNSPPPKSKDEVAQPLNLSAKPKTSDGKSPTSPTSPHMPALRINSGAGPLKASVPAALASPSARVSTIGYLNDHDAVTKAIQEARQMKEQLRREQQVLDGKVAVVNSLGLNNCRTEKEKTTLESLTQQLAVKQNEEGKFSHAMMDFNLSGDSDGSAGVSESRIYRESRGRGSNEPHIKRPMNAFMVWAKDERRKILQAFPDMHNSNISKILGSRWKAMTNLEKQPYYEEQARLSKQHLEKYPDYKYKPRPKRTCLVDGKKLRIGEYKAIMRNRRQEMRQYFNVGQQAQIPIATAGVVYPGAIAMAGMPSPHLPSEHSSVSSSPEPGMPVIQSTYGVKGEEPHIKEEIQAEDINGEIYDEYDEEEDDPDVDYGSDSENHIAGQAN
inactive: lapatinib 0.137 | pictilisib -0.019 | crizotinib 0.006 | [1] 0.007 | duvelisib -0.073 | gandotinib 0.06 | tozasertib -0.017 | doramapimod 0.026 | bafetinib -0.235 | [2] 0.007 | dasatinib -0.035 | [5] -0.095 | quisinostat 0.027 | [6] -0.03 | [7] -0.186 | [8] -0.004

SNRPD2 (UniProt P62316)
Chain of UniProt P62316 (P62316 whole entry, looked up): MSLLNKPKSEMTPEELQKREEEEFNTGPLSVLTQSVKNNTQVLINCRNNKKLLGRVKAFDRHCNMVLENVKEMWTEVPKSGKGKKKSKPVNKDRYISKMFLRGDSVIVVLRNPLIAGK
inactive: lapatinib 0.017 | pictilisib -0.01 | crizotinib 0.016 | [1] -0.055 | duvelisib 0.018 | gandotinib 0.057 | tozasertib -0.014 | doramapimod -0.009 | bafetinib 0.078 | [2] 0.052 | nilotinib 0.014 | [3] 0.015 | dasatinib 0.024 | [4] 0.015 | [5] -0.02 | quisinostat 0.007 | tipifarnib 0.014 | [6] -0.027 | [7] 0 | [8] -0.002
